Measurements reported in PubChem BioAssay (NCATS).
A number with no mark means an inactive call. Entries that show only a call come without a potency. The source made the active and inactive calls. The call rests on the fitted dose curve; in most records, active means well fitted inhibition curve with a large enough effect; inconclusive means small, poorly fitted or top-dose-only effect; inactive means flat fitted curve, though single readings scatter.

The compounds below were run on Nanoluciferase (engineered Oplophorus gracilirostris luciferase) (assay: Primary Nanoluciferase (NLuc) qHTS assay for identification of artifact compounds. (AID 1845222)). Details: NLuc-conditioned medium, Nano-Glo luminescence, 5 min; series mostly up to 54.1 µM.
Source text: PI: Alexander Tropsha Ph.D.
UNC Eshelman School of Pharmacy
University of North Carolina, Chapel Hill, North Carolina
Hits from high-throughput screening (HTS) of chemical libraries are often false positives due to their interference with the assay detection technology. In response to this problem, we generated the largest publicly available library of chemical liabilities and developed a free webtool to predict HTS artifacts, both of which are described herein. More specifically, we generated, curated, and integrated HTS datasets for thiol reactivity, redox activity, and luciferase (firefly and nano) activity. Using these curated datasets, we developed and validated several Quantitative Structure-Interference Relationship (QSIR) models to predict nuisance behavior. […] These models were employed for virtual profiling of the National Center for Advancing Translational Science's (NCATS) in-house library, and 256 compounds for each assay were selected for the experimental validation of nuisance behavior. The BA for these external predictions ranged from 58 to 78% for compounds within the applicability domains of the models. […] The models developed in this study, along with aggregation models previously developed by our group (SCAM Detective) were implemented in "Liability Predictor," an online tool which may be used as part of chemical library design or for triaging HTS hits. Both the models and the curated datasets are publicly available at https://liability.mml.unc.edu/.
SEQUENCE No. (e.g., 1, 2, 3, etc.); […] (e.g., Cells, Incubation, Reagent, etc.); VALUE; DESCRIPTION.
1; Reagent; 2 uL; Nanoluciferase media.
2; Compounds and control; 16 nL; Kalypsis pin tool (Wako USA) equipped with a 1536-well pin head.
4; Reagent; 2 uL; Luciferase enzyme.
6; Detection; Luminescence, ViewLux microplate reader.
NOTES (numbers refer to Sequence numbers above)
1. Medium was collected from the culture flasks of NLuc-expressing S16 cells (80% confluent) prior to cell plating, filtered through a 0.22um filter, and frozen at -20C prior to use. Media was diluted (1:55) and 2 uL was dispensed into all wells of a 1536-well assay plate (solid-bottom white plate; Greiner Bio One, Monroe, NC).
2. A Wako Pin-tool (Wako Automation, Richmond, VA) was used to transfer 16 nL of compounds (consisting of 7-plates in qHTS format, final concentration range 18.3 nM to 114 uM) or control Cilnidipine (final concentration range 623 nM to 80 uM).
3. 15 min. incubation at room temperature protected from light.
4. 2 uL of NLuc substrate (1:100 in Nano-Glo luciferase buffer; Nano-Glo luminescence assay, Promega, Madison, WI) was dispensed for a final assay volume of 4 uL.
5. Plates were centrifuged (121xg, 15 seconds) and incubated for 5 minutes.
6. Samples were read for luminescence on a ViewLux CCD imager (PerkinElmer). Data were normalized to no-enzyme (0% activity) and no-inhibitor (DMSO; 100%) controls and the resulting percent inhibition data were fitted to a 4-parameter Hill equation using NCATS in-house software.
Potency means the concentration at half of the fitted maximal effect.

Compound	Potency	activity, negative = inhibition
CN(C)CC(C)(C)CNc1nn2c(-c3ccccc3)nnc2cc1C1CCC1	inactive	
COc1cccc(Nc2c(C(N)=O)cnc3c(C)cc(S(=O)(=O)c4cccc(C(=O)N(C)C)c4)cc23)c1	inactive	
CCCCOc1c(C(=O)c2c(F)cc(C)cc2F)cnc2n[nH]cc12	inactive	
CC(C)c1cc(-c2n[nH]c(=O)n2-c2ccc3c(ccn3C)c2)c(O)cc1O	inactive	
Cc1ccc(NC(=O)C2(c3ccc4c(c3)OC(F)(F)O4)CC2)nc1-c1cccc(C(=O)O)c1	inactive	
COc1ccc2c(c1)CC[C@@H](CN(C)CC(=O)O)[C@H]2c1ccccc1	inactive	
CC(C)CC(=O)Nc1n[nH]c2c1CN(C(=O)C1CCN(C)CC1)C2(C)C	inactive	
O=C(Nc1ncc(-c2cc(C(F)F)nn2-c2c(Cl)cccc2Cl)s1)C1CC1	inactive	
Fc1cc(-c2cccc3ncc(-c4cnn(C5CCNCC5)c4)nc23)cc(F)c1CN1CCOCC1	inactive	
C[C@]12CC[C@H](O)CC1=CCC1C2CC[C@]2(C)C(n3cnc4ccccc43)=CCC12 (stereo not given in full)	inactive	
Cn1cc(-c2ccncc2)c(-c2ccc(OCc3ccc4ccccc4n3)cc2)n1	inactive	
CC(=O)c1c(C)c2cnc(Nc3ccc(N4CCNCC4)cn3)nc2n(C2CCCC2)c1=O		0% [at 6.45 µM]
CCNC(=O)Nc1ccc2ncc(Nc3ccc(C)cc3)nc2n1	inactive	
NC(=O)c1c(OCc2c(F)cc(Br)cc2F)nsc1NC(=O)NCCCCN1CCCC1	inactive	
CNC(=O)c1ccccc1Nc1nc(Nc2ccc(N3CCOCC3)cc2OC)ncc1Cl	inactive	
O=C(CCCCCCC(=O)Nc1ccc([C@H]2O[C@@H](CSc3nc(-c4ccccc4)c(-c4ccccc4)o3)C[C@@H](c3ccc(CO)cc3)O2)cc1)NO	inactive	
Nc1nccc(Oc2ccc(NC(=O)c3c[nH]cc(-c4ccc(F)cc4)c3=O)cc2F)c1Cl	inactive	
NC(=O)Nc1cc(-c2cccc(F)c2)sc1C(=O)N[C@H]1CCCNC1	inactive	
CCn1cc(-c2ccnc3[nH]c(-c4cccc(CN(C)C)c4)cc23)c(-c2ccc(NC(=O)N(C)C)cc2)n1	inactive	
Nc1ncnc2c1c(-c1cccc(OCc3ccccc3)c1)cn2C1CC(CN2CCCC2)C1 (stereo not given)	inactive	

Compound	Potency	activity, negative = inhibition
CCOc1ccccc1OCCNC(C)Cc1ccc(OC)c(S(N)(=O)=O)c1 (stereo not given)	inactive	
COc1cc2c(NC3CCN(C(C)C)CC3)nc(C3CCCCC3)nc2cc1OCCCN1CCCC1	inactive	
COc1ccc(OC)c(-c2nnc3ccc(-c4ccc(OC)c(O[C@@H]5CCOC5)c4)nn23)c1	inactive	
CCCCCCCCCC(=O)N[C@@H](Cc1c[nH]c2ccccc12)C(=O)N[C@H](CC(N)=O)C(=O)N[C@@H](CC(=O)O)C(=O)N[C@@H]1C(=O)NCC(=O)N[C@@H](CCCN)C(=O)N[C@@H](CC(=O)O)C(=O)N[C@H](C)C(=O)N[C@@H](CC(=O)O)C(=O)NCC(=O)N[C@H](CO)C(=O)N[C@@H]([C@@H](C)CC(=O)O)C(=O)N[C@@H](CC(=O)c2ccccc2N)C(=O)O[C@@H]1C	inactive	
O=C(c1cncc(Br)c1)N1CCC(N2CCCC2)CC1	inactive	
Nc1cccc(-c2cc3c(Oc4cccc(O)c4)ncnc3[nH]2)c1	inactive	
COc1cc2c(Oc3ccc(-c4cnc(Nc5ccc(F)cc5)n(C)c4=O)cc3F)ccnc2cc1OCCCN1CCOCC1	inactive	
Cc1[nH]nc2ccc(-c3cncc(OC[C@@H](N)Cc4ccccc4)c3)cc12	inactive	
COc1cc(C(=O)N2CCC(N3CCN(C)CC3)CC2)ccc1Nc1ncc2c(n1)N(C)c1ccccc1C(=O)N2C	inactive	
CN(C1CCc2c(c3ccccc3n2CC(=O)O)C1)S(=O)(=O)c1ccc(F)cc1 (stereo not given)	inactive	
C#Cc1cccc(Nc2ncnc3cc(OC)c(OCCCCCCC(=O)NO)cc23)c1	inactive	
C[C@]1(CO)CN(c2cc(C(=O)Nc3ccc4c(c3)-c3c(c(C(N)=O)nn3-c3ccc(F)cc3)CC4)c(Cl)cn2)C[C@@]1(C)CO	inactive	
CNC(=O)c1cc(Oc2ccc(NC(=O)Nc3cc(C(C)(C)C)nn3-c3ccc4ncccc4c3)c(F)c2)ccn1	inactive	
CC(C)c1noc(N2CCC(COc3ccc(-c4ccc(S(C)(=O)=O)cc4)nc3)CC2)n1	inactive	
Cc1ccc(C(N)=O)cc1Nc1nccc(-c2cn(C(C)C)c3cnccc23)n1	inactive	
Cc1ccc(CN2CCNCC2)cc1NC(=O)CNc1ccc(F)c(F)c1	inactive	
Cc1cn2c(-c3cn[nH]c3)cnc2c(Nc2ccc(C(=O)N3CCNCC3)cc2F)n1	inactive	
COc1cccc(-c2ccc(NC(=O)C3=C(C(=O)O)CCC3)c(F)c2)c1	12 µM (active)	
CN(C)Cc1c(C(=O)NCCOc2ccc(C(=O)NO)cc2)oc2ccccc12	inactive	
Cc1nc(Nc2n[nH]c3c2CN(C(=O)N[C@H](CN(C)C)c2ccccc2)C3(C)C)c2sccc2n1	inactive	
